Records with an inconclusive call do not appear. Activity calls are given as the source filed them. Unless noted, calls come from the whole dose curve; as a rule, active = well fitted curve in either direction with a large enough effect (not every such curve was filed as active); inconclusive = small, poorly fitted or top-dose-only effect, or another doubt; inactive = flat fitted curve, though single readings scatter.
Assays:
[1] = biological target: Lysosomal acid glucosylceramidase (Homo sapiens) (UniProt P04062); assay: Glucocerebrosidase-p2 (AID 348; in the data active = potency below about 10 µM; note: potency is the fitted concentration of half-maximal effect); details: purified GBA, blue fluorogenic substrate, 40 min
Sequence of Lysosomal acid glucosylceramidase (Homo sapiens) (P04062 whole entry, looked up): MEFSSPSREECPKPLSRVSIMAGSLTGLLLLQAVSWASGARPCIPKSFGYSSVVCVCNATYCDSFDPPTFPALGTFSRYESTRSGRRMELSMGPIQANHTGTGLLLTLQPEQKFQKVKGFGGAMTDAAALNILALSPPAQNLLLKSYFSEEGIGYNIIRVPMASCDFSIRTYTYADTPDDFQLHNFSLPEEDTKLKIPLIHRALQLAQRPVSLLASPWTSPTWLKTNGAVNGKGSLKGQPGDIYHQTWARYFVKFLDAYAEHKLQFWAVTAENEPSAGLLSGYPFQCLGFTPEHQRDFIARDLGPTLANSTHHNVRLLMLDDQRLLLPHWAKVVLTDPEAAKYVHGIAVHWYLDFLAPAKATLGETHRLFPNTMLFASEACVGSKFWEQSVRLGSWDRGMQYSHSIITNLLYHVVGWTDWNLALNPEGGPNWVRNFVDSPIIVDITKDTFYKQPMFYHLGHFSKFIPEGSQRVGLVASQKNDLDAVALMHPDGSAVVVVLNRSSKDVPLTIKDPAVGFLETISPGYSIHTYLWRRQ
Method in brief: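 Compounds titrated from 0.6 nM upwards against 0.2 nM enzyme in pH 5.9 citric acid/KH2PO4, taurocholate, tween-20; blue fluorogenic substrate 80 uM, 40 min room temperature, stopped and read Ex 365/Em 440 for AC50.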

[2] = AP1 Signaling Pathway (AID 357); details: ME-180 AP-1-bla reporter, EGF-induced, beta-lactamase ratio, 5 h; series mostly up to 17.2 µM; note: % is set by controls: 0 for no effect and ±100 for the full control effect
Method in brief: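 ME-180 cells with beta-lactamase reporter under AP-1 response element, stimulated with EC50 EGF; compounds tested in titration series, 5 h at 37 °C. CCF4 substrate added 2.5 h at room temperature; 460/530 nm emission ratio gave %activity and AC50.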

[3] = biological target: Cytochrome P450 1A2 (Homo sapiens) (UniProt P05177); assay: p450-cyp1a2 (AID 410; calls by dose curve;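 note: -100% = full effect of reference inhibitor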); details: recombinant CYP1A2, luciferin-ME demethylation, luminescence; series mostly up to 25.6 µM
Sequence of Cytochrome P450 1A2 (Homo sapiens) (P05177 whole entry, looked up): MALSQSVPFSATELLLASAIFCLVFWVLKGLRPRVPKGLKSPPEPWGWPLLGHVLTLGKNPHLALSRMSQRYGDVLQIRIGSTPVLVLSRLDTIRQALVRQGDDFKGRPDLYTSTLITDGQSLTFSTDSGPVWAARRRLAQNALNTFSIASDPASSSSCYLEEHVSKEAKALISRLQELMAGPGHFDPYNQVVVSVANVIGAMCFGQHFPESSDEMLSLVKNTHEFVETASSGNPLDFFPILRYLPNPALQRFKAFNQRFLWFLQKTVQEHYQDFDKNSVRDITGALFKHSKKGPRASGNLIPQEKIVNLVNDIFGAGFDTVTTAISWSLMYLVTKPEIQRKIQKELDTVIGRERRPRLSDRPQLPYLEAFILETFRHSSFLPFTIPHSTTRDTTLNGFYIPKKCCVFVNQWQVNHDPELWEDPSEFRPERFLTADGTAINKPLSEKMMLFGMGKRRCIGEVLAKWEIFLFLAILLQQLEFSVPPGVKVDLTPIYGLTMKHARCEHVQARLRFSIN
Method in brief: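 20nM CYP1A2 with 100uM Luciferin-ME (at Km) in 100mM KPO4; compound preincubated 10 min, NADPH regeneration added, 60 min at room temperature. Luciferin quantified by luminescence after detection reagent; normalized to 57 uM furafylline.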

[4] = NFAT Signaling Pathway (AID 444); details: Jurkat NFAT-bla M1, carbachol, beta-lactamase ratio, 5 h; at 7.69 µM (top of the series);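 note: carbachol stimulus at about its EC50 of 1 µM final; % is set by controls: 0 for no effect and ±100 for the full control effect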
Method in brief: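 Jurkat cells with NFAT-driven β-lactamase reporter and co-expressed M1 receptor, stimulated with carbachol (final 1 uM, ~EC50), compound titration, 5 h at 37 °C. CCF4 loaded 1 h at RT; 460/530 nm ratio gave %activity and AC50.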

[5] = Stat Signaling Pathway (AID 446); details: ME-180 SIE beta-lactamase reporter, IL-6 stimulated, 5 h; series mostly up to 17.2 µM;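 note: ME-180 cervical cancer cells given 40 pM IL-6 alongside compound; SIE-controlled beta-lactamase reporter measured as 460/530 nm FRET emission ratio; % is set by controls: 0 for no effect and ±100 for the full control effect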
Method in brief: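 Screening format detects activators and inhibitors alike: ME-180 SIE-bla cells stimulated at 40 pM IL-6 for 5 hrs with compound, then dual-emission beta-lactamase read at 405 nm excitation.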

[6] = biological target: Glucocorticoid receptor (Homo sapiens) (UniProt P04150); assay: GR-EFC Redistribution (AID 451; calls by dose curve; note: potency is the fitted concentration of half-maximal effect); details: CHO-K1 GR-EFC translocation, beta-gal luminescence, 2 h
Sequence of Glucocorticoid receptor (Homo sapiens) (P04150 whole entry, looked up, the tested form may be a part): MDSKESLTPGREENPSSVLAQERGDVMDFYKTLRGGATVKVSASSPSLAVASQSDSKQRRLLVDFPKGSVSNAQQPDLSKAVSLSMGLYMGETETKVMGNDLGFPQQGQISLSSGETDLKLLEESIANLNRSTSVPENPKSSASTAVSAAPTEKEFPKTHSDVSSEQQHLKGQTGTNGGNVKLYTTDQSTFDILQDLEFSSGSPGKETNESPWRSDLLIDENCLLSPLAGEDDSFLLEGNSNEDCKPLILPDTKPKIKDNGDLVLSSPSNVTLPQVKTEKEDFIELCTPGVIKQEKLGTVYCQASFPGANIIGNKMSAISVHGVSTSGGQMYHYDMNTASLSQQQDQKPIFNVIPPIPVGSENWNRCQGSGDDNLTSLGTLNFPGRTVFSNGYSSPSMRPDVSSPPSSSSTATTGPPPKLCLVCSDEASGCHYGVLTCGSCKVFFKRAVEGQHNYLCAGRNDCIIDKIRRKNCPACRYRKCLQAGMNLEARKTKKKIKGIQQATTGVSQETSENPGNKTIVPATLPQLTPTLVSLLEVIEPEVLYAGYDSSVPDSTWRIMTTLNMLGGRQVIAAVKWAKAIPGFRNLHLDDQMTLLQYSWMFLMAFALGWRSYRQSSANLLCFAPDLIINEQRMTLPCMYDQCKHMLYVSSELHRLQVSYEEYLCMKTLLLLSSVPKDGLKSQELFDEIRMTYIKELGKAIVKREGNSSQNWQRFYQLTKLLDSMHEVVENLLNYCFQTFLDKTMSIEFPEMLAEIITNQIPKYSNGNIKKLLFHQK
Method in brief: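 CHO-K1 cells expressing nuclear EA and GR-ED fragments of b-gal; compounds titrated up to 46 uM final, 2 h at 37 C. GR nuclear translocation read as complemented b-gal luminescence after 1 h RT detection.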

[7] = biological target: Mitogen-activated protein kinase 10 (Mus musculus) (UniProt Q61831); assay: JNK3 AlphaScreen Assay (AID 530); details: JNK3 lysate, c-Jun phosphorylation; series mostly up to 57.1 µM;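 note: kinase came from lysate of stimulated human HepG2 cells; signal reports phosphorylation of biotinylated GST-cJun 1-79 at Ser73 with 10 µM ATP; % is set by controls: 0 for no effect and ±100 for the full control effect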
Method in brief: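 Pre-activated (IL-1β/TNFα) JNK3 in HepG2 lysates phosphorylates biotin-GST-cJun(1-79), 10 uM ATP; anti-phospho-cJun(Ser73) AlphaScreen read at room temperature, pH 7.6 Tris buffer. Compounds pre-incubated 15 min as titrations.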

[8] = biological target: 3',5'-cyclic-AMP phosphodiesterase 4B (Homo sapiens) (UniProt Q07343); assay: qHTS Assay for Inhibitors of PDE-IV (AID 607; active = well fitted activation curve with a large enough effect in the main read-out, with a control signal flat, not every such curve was filed as active; note: % of control where 0% means no effect); details: HEK293 ACTOne CNG channel cells, membrane potential fluorescence; series mostly up to 22.9 µM
Sequence of 3',5'-cyclic-AMP phosphodiesterase 4B (Homo sapiens) (Q07343 whole entry, looked up): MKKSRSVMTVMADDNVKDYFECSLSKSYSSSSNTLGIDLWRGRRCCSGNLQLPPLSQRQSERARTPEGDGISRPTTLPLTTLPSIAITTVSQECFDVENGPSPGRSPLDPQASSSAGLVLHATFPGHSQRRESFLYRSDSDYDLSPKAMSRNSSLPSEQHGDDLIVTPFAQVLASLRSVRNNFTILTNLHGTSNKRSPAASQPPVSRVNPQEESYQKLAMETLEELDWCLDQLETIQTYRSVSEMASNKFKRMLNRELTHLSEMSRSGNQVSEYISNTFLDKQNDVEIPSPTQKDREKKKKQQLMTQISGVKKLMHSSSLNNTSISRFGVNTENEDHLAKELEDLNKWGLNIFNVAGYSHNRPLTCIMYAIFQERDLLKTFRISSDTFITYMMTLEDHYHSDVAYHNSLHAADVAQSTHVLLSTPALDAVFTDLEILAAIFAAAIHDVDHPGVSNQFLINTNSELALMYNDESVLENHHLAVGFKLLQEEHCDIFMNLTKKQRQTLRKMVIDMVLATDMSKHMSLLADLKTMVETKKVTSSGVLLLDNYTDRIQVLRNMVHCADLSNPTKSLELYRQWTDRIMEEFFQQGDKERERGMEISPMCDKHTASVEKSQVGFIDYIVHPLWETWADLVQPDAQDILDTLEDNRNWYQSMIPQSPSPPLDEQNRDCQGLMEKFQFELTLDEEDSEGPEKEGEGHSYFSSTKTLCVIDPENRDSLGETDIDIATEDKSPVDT
Method in brief: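 The readout is membrane depolarisation from a cAMP-sensing CNG channel, detected with a potential dye at ex 535/em 590. Cells were HEK293-derived (endogenous PDE-IV) at 1000 cells/well, titrated up to 22.9 uM final.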

[9] = qHTS Assay for Identification of Small Molecule Agonists for Hypoxia Response Element Signaling Pathway (AID 914; active = well fitted activation curve with a large enough effect in the signal ratio, with a control signal flat, not every such curve was filed as active; the % refers to the signal ratio; note: % of control where 0% means no effect); details: ME-180 (cervical carcinoma) HRE-bla reporter, beta-lactamase ratio, CoCl2, 17 h; activation: stronger effect = higher value
Method in brief: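 Read-out: CCF4 FRET ratio of 460nm to 530nm emission (excitation 405nm) after 2.5 hours at room temperature, taken from HRE-bla ME-180 cells that had been exposed to compound and EC50 CoCl2 for 17 hours.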

[10] = qHTS Assay for Lipid Storage Modulators (AID 1519; calls by dose curve); details: Drosophila S3 cells, BODIPY lipid droplet/cell ratio, laser cytometry, cells loaded with oleic acid; for activity change, negative = inhibition: at 57.5 µM (top of the series)
Method in brief: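 Cells seeded at 5,000 per well were treated with compounds over a concentration series and loaded with oleic acid (400 uM, as added). Lipid droplet fluorescence (488 nm excitation, 500-530 nm channel) was read by laser-scanning cytometry and normalized to 20 uM Triacsin C.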

[11] = Primary qHTS for small molecule stabilizers of the endoplasmic reticulum resident proteome: Secreted ER Calcium Modulated Protein (SERCaMP) assay (AID 1508630; active = well fitted curve in the direction sought with a large enough effect; an effect the other way counts as inactive or inconclusive; note: % is set by controls: 0 for no effect and ±100 for the full control effect); details: SH-SY5Y GLuc-SERCaMP (Gaussia luciferase released on ER calcium loss) secretion, thapsigargin, luminescence; series mostly up to 38.4 µM
Method in brief: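 GLuc-SERCaMP-expressing SH-SY5Y cells, pretreated 16 h with compound, are challenged with thapsigargin to empty ER calcium stores; after 4 h, coelenterazine is added directly to the medium and luminescence is imaged.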

[12] = biological target: Cytochrome P450 2D6 (Homo sapiens) (UniProt P10635); assay: qHTS Assay for Inhibitors and Substrates of Cytochrome P450 2D6 (AID 891; active = well fitted curve in the direction sought with a large enough effect; an effect the other way counts as inactive or inconclusive; note: potency is the fitted concentration of half-maximal effect; nearly all actives have a fitted effect of over 60% in size); details: recombinant CYP2D6, luciferin-ME EGE luminescence; series mostly up to 57.1 µM
Sequence of Cytochrome P450 2D6 (Homo sapiens) (P10635 whole entry, looked up): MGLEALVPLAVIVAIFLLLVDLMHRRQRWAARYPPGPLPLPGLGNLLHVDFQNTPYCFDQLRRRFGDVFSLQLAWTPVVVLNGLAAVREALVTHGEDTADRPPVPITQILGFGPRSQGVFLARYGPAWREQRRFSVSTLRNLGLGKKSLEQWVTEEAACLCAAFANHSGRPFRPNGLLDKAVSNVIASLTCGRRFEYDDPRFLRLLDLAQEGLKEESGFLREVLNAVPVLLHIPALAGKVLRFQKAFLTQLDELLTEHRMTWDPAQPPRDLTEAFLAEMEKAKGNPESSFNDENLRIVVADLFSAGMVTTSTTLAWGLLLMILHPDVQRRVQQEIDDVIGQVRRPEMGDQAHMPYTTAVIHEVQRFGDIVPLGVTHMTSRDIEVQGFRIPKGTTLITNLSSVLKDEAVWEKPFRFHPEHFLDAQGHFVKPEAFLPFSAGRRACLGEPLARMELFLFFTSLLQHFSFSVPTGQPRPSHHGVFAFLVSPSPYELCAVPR
Method in brief: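 Human CYP2D6 (5 nM) with 30 uM Luciferin-ME EGE (at Km) in 100 mM KPO4, compound preincubated 10 min, then NADPH regeneration system for 60 min at room temperature. Luciferin read by luminescence; normalized to 1.43 uM quinidine.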

[13] = biological target: Cytochrome P450 3A4 (Homo sapiens) (UniProt P08684); assay: qHTS Assay for Activators of Cytochrome P450 3A4 (AID 885; active = well fitted curve in the direction sought with a large enough effect; an effect the other way counts as inactive or inconclusive; note: nearly all actives have a fitted effect of over 65% in size; note: potency is the fitted concentration of half-maximal effect); details: recombinant CYP3A4, Luciferin-PPXE luminescence, 60 min; series mostly up to 57.1 µM
Sequence of Cytochrome P450 3A4 (Homo sapiens) (P08684 whole entry, looked up): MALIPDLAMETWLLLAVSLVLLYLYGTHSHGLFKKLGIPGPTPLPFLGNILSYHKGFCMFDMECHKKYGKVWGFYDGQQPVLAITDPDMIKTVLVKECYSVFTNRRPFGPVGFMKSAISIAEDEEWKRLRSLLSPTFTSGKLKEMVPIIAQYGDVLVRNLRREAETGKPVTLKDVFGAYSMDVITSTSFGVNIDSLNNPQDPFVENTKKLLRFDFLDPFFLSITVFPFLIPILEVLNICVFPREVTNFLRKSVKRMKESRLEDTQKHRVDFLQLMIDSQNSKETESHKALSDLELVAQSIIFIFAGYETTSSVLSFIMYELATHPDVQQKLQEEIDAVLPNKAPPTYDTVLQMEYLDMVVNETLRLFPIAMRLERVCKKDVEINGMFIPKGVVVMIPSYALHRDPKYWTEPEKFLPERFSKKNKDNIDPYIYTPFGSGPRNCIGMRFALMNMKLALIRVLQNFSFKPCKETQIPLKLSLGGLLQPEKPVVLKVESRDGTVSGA
Method in brief: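 Steps: enzyme/substrate mix dispensed; compound added, 10 min RT; NADPH regeneration solution added, 60 min RT; luciferin detection buffer stops reaction; 20 min later luminescence measured.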

[14] = biological target: Cytochrome P450 2C9 (Homo sapiens) (UniProt P11712); assay: qHTS Assay for Inhibitors and Substrates of Cytochrome P450 2C9 (AID 883; active = well fitted curve in the direction sought with a large enough effect; an effect the other way counts as inactive or inconclusive; note: potency is the fitted concentration of half-maximal effect; nearly all actives have a fitted effect of over 60% in size); details: recombinant CYP2C9, luciferin-H luminescence, 60 min; series mostly up to 57.1 µM
Sequence of Cytochrome P450 2C9 (Homo sapiens) (P11712 whole entry, looked up): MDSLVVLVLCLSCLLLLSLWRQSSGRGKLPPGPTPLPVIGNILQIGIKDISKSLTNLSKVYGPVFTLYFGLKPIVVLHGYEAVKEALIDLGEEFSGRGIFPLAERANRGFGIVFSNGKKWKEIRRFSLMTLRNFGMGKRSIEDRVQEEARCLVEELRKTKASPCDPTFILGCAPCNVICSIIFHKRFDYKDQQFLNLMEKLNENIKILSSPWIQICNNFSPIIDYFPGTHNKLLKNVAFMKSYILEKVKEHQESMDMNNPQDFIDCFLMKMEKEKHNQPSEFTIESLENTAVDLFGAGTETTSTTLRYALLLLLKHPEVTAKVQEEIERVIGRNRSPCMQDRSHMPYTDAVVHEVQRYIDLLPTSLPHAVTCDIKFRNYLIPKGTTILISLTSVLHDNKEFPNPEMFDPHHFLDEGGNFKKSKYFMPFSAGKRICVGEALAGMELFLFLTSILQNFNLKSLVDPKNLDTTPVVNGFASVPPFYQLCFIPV
Method in brief: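 Human CYP2C9 (10nM) with Luciferin-H at 100uM (its KM) in 25mM KPO4; compound preincubated 10 min at 37C, then NADPH regeneration for 60 min at 37C. Luciferin read by luminescence after detection reagent; normalized to 57uM sulphaphenazole as full inhibition.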

[15] = measured here: cell count channel max response
[16] = measured here: lipid channel max response

c1csc(CN2CC[C@@]3(CCCNC3)C2)n1
1.97%: max response [10, 16]
-1.59%: max response [10, 15]
inactive: Potency [1] > 11.4 µM | outcome [2] | Potency [3] | activity change, negative = inhibition [4] -10% | outcome [5] | Potency [6] > 46 µM | outcome [7] | Potency [8] | activation [9] 9.27% | activity change, negative = inhibition [10] 0.956% | outcome [11]

N#Cc1ccc(CN2CC3(CCNCC3)C2)cc1
-10.3%: max response [10, 16]
inactive: Potency [1] > 11.4 µM | outcome [2] | activity change, negative = inhibition [4] -23.5% | outcome [5] | Potency [6] > 46 µM | outcome [7] | Potency [8] | activity change, negative = inhibition [10] -3.34% | outcome [11]
-8.82%: max response [10, 15]

CC(C)CN1CCC2(CC1)CCN(S(C)(=O)=O)CC2
active: Potency [12] 0.794 µM
inactive: outcome [2] | Potency [3] | activity change, negative = inhibition [4] 6.76% | Potency [6] > 46 µM | outcome [7] | Potency [8] | activity change, negative = inhibition [10] -1.49% | outcome [11]
-17.2%: max response [10, 16]
-15.1%: max response [10, 15]

O=C(c1ccncc1)N1CCC2(CC1)CN(Cc1ccccc1)C2
-4.26%: max response [10, 15]
inactive: Potency [1] > 11.4 µM | outcome [2] | Potency [3] | Potency [6] > 46 µM | outcome [7] | Potency [8] | Potency [13] | activity change, negative = inhibition [10] -1.45% | outcome [11]
-4.05%: max response [10, 16]
active: Potency [12] 6.31 µM

O=C(Oc1ccccc1)N1CCC2(CCCN(Cc3ccccc3)C2)CC1
0.129%: max response [10, 15]
4.78%: max response [10, 16]
inactive: outcome [2] | Potency [3] | outcome [5] | Potency [6] > 46 µM | outcome [7] | Potency [8] | Potency [13] | activity change, negative = inhibition [10] 2.57% | outcome [11]

COCC(=O)N1CCC2(CCCN(Cc3ccncc3)C2)CC1
21.3%: max response [10, 16]
inactive: Potency [1] > 11.4 µM | outcome [2] | outcome [5] | Potency [6] > 46 µM | outcome [7] | Potency [8] | Potency [13] | activity change, negative = inhibition [10] 5.89% | outcome [11]
12.2%: max response [10, 15]
active: Potency [14] 5.01 µM

O=C(Oc1ccccc1)N1CCC2(CC1)CN(C(c1ccccc1)c1ccccc1)C2
inactive: Potency [1] > 11.4 µM | outcome [2] | Potency [3] | activity change, negative = inhibition [4] -29.6% | outcome [5] | outcome [7] | Potency [8] | activity change, negative = inhibition [10] -5.67% | outcome [11]
-3.18%: max response [10, 15]
active: Potency [13] 6.31 µM | Potency [12] 7.94 µM
-5.43%: max response [10, 16]

— PubChem BioAssay (NCATS)
